Bioassay records (PubChem BioAssay)
PTAP TSG101 blk = blocks PTAP/TSG101 interaction to inhibit HIV-1 budding | Q99816 | Fluorescence polarization, FITC-PTAP peptide / Tsg101 binding | Potency, µM (titrated, usually from 115 µM), usual class: inhibitors | 340,000 tested, under 10 active; active = well fitted inhibition curve with a large enough effect in the main read-out, with a control signal flat, not every such curve was filed as active; inconclusive = small, poorly fitted or top-dose-only effect, or effect the other way, or a change in a side signal; inactive = no such curve, though single readings can be large or run the other way
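Compounds were pin-transferred onto Tsg101 binding domain (10 uM final) in HEPES pH 7.5 buffer, then FITC-PTAP peptide was added at 50 nM final. After 20 min at RT, polarization reported peptide displacement across a qHTS concentration series.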
ClpP mod = qHTS Assay for Activators of ClpP; Potency, µM (top dose mostly 57.5 µM); ATP-dependent Clp protease proteolytic subunit (Bacillus subtilis (strain 168)), P80244; 340,000 compounds, 1.9% hits; purified B. subtilis ClpP, FRET peptide cleavage, 20 min; AID 651965, 2013; active = well fitted falling curve with a large enough effect; inconclusive = small, poorly fitted or top-dose-only effect; inactive = no such curve, though single readings can be large or run the other way; note: the source files actives as falling curves though it sought activators and does not explain the sign; nearly all actives have a fitted effect of over 65% in size
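Purified B. subtilis ClpP, 10 microg/mL final in Tris/HCl pH8 with KCl, BSA, glycerol and Tween-20, cleaved an Abz/nitrotyrosine-quenched decapeptide. Fluorescence (ex 320, em 430) was read at 0 and 20 min at room temperature. Delta was normalized to 5.8 microM ADEP and DMSO/no-enzyme controls.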
TDP1 inh = inhibitors of human tyrosyl-DNA phosphodiesterase TDP1; AID 485290; Potency, µM (series often up to 130 µM), most hits filed as inhibitors; Q9NUW8; recombinant TDP1, AlphaScreen DNA substrate cleavage; 350,000 compounds, 0.28% hits; active = well fitted curve in the direction sought with a large enough effect; inconclusive = small, poorly fitted or top-dose-only effect, or another doubt; inactive = no such curve, though single readings can be large; an effect the other way counts as inactive or inconclusive; note: nearly all actives have a fitted effect of over 40% in size
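Enzyme-compound mixtures sat 15 min at room temperature, followed by a 5 min reaction with 15 nM final substrate and 10 min with AlphaScreen beads. Recombinant human Tdp1 was used at 1 nM final.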
Rango dissoc inh = prevents RanGTP from dissociating the Rango-importin beta complex; O95149+P62826; Biochemical FRET Rango-importin beta, RanGTP-induced dissociation; Potency, µM (titrated, usually from 46.1 µM); 340,000 compounds, 0.071% hits; note: nearly all actives have a fitted effect of over 45% in size
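Rango/importin beta premix (0.1/0.25 uM final), PBS + 1 mM DTT + 0.02% Tween-20 + 0.1% BSA; cpd 5 min RT; FRET pre-read; + RanGTP-RCC1 (0.6 uM Ran, 2 mM GTP, 0.2 uM RCC1); 45 min RT; FRET post-read, ex 430, em 486/530 nm.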
ALOX12 inh = inhibitors of human 12S-lipoxygenase ALOX12; purified 12hLO, xylenol orange hydroperoxide absorbance; Potency, µM (series often up to 108 µM), most hits filed as inhibitors; 580,000 compounds, 1.1% hits; AID 1671190; active = well fitted curve in the direction sought with a large enough effect; inconclusive = small, poorly fitted or top-dose-only effect, or another doubt; inactive = no such curve, though single readings can be large; an effect the other way counts as inactive or inconclusive
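Purified human 12hLO (150 nM final) in 25 mM Hepes, 0.01% Triton X-100, pH 7.0 was preincubated 15 min at room temperature with compound. Then 40 uM arachidonic acid was added, 30 min. Hydroperoxide was read by Fe-XO absorbance ratio 573/405 nm.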
Rango-impB inh = inhibitors of Rango-importin beta complex formation; Q14974; Rango CFP/YFP FRET sensor + importin beta, 45 min; Potency, µM (series often up to 92.2 µM); 340,000 compounds, 0.031% hits; AID 540263; note: nearly all actives have a fitted effect of over 15% in size
Target sequence (Q14974 whole entry, looked up): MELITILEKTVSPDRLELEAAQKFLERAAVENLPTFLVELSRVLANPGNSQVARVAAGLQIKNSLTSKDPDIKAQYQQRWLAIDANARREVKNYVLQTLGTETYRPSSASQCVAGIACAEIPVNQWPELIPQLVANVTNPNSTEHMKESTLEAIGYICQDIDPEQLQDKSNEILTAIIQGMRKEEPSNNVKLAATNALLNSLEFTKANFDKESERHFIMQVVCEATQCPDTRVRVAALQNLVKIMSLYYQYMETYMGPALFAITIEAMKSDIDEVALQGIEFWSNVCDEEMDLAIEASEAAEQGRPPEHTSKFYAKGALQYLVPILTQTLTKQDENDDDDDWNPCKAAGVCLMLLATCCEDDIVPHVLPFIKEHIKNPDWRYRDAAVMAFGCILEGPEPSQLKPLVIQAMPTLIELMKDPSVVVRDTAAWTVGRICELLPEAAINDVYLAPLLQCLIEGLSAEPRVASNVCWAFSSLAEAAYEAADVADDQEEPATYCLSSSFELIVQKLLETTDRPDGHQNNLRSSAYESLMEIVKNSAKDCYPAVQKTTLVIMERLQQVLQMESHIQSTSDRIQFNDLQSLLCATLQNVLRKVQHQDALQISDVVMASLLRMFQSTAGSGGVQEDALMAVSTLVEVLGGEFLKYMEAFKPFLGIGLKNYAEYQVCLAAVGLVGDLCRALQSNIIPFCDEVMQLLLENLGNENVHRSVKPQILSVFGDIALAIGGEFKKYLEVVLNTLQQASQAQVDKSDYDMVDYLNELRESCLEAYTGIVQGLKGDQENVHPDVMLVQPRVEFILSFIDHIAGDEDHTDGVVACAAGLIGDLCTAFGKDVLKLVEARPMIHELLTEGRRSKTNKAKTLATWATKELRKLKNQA
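FRET biosensor (snurportin 1 IBB flanked by EYFP and cerulean), 50 nM, with compound 5 min, then 0.125 microM importin beta in PBS, 1 mM DTT, 0.02% Tween-20, 0.1% BSA. CFP/YFP ratio read after 45 min at room temperature; pre-read flags interference.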
Hits are given with their value. The list is not random: actives were taken first. Their share in the collection is about 2.4%. Unless noted, calls come from the whole dose curve.

For COc1ccc(C(=O)Nc2ccc([C@H]3OCC(=O)N(Cc4ccc(F)cc4)[C@@H]3CO)cc2)cc1 the results were ALOX12 inh inactive.
CC(C)(C)c1ccc(C(=O)NC(=S)NNC(=O)c2cccs2)cc1 was read as PTAP TSG101 blk inactive, ClpP mod inactive, TDP1 inh inactive, Rango dissoc inh inactive, ALOX12 inh 40µM and Rango-impB inh inactive.
`O=S(=O)(N[C@H]1CO[C@H]2[C@@H]1OC[C@@H]2n1cc(-c2ccccn2)nn1)c1cccs1` gave ALOX12 inh 63.1µM.
`Cc1ccccc1Cn1c(-c2cccs2)nc2ccccc21` gave ClpP mod inconclusive, TDP1 inh inactive and ALOX12 inh inactive.
For CCN(CC)c1nc(N)c2c(N)nc3c(c2c1C#N)CC(c1ccccc1)O3 (stereo unspecified) the results were PTAP TSG101 blk inactive, ClpP mod 28µM, TDP1 inh inactive, Rango dissoc inh inactive, ALOX12 inh inactive and Rango-impB inh inconclusive.
Screening CCC(=O)Nc1c(C(=O)Nc2ccc(F)cc2)oc2ccccc12 returned ALOX12 inh inactive.
Cn1nc(C2CCN(C(=O)c3ccccc3Cl)CC2)[nH]c1=O was read as ALOX12 inh inactive.
Screening CN(Cc1ccccc1Br)C(=O)CSc1cc(C(=O)NC2CC2)c2ccccc2n1 returned ALOX12 inh inactive.
`C=Cc1cc2c(cc1O)CCC1C2CCC2(C)C(O)CCC12` (stereo unspecified) gave PTAP TSG101 blk inactive, ClpP mod inactive, Rango dissoc inh inactive, ALOX12 inh inconclusive and Rango-impB inh inactive.
CCOC(=O)c1sc2nc3c(SCC(=O)O)cc(C(=O)c4ccccc4O)cn3c(=O)c2c1C was read as PTAP TSG101 blk inactive, TDP1 inh inactive, Rango dissoc inh inconclusive, ALOX12 inh inactive and Rango-impB inh inconclusive.
For O=S(=O)(c1ccccc1)N1CCN(Cc2c(O)ccc3ccccc23)CC1 the results were PTAP TSG101 blk inactive, ClpP mod inactive, TDP1 inh inactive, Rango dissoc inh inactive, ALOX12 inh 7.08µM and Rango-impB inh inactive.
Screening COc1ccc(-c2nnc(Nc3nc4c(OC)cccc4s3)o2)c(OC)c1 returned PTAP TSG101 blk inactive, ClpP mod 16µM, TDP1 inh inactive, Rango dissoc inh inactive, ALOX12 inh inactive and Rango-impB inh inactive.
Cc1cccc2c(C(=O)O)cc(-c3ccco3)nc12 was read as ALOX12 inh 8.9µM.
For O=C(O)c1ccc(N/N=C/C(Br)=C/c2ccccc2)cc1 the results were PTAP TSG101 blk inactive, ClpP mod inactive, TDP1 inh inactive, Rango dissoc inh inconclusive, ALOX12 inh 39.8µM and Rango-impB inh inconclusive.
For COc1ccc(COC(=O)N/C=C/c2ccco2)cc1 the results were PTAP TSG101 blk inactive, TDP1 inh inactive, Rango dissoc inh inactive, ALOX12 inh inconclusive and Rango-impB inh inconclusive.
Screening c1ccc(-c2cn([C@H]3CO[C@H]4[C@@H]3OC[C@@H]4NCC3CCCCC3)nn2)nc1 returned ALOX12 inh inactive.
`O=c1[nH]c2ccc(S(=O)(=O)N3CCN(C4CCCCC4)CC3)cc2[nH]c1=O` gave ClpP mod 28µM, TDP1 inh inactive, Rango dissoc inh inactive, ALOX12 inh inactive and Rango-impB inh inactive.
For CC(C)C(=O)N1CCN(c2nc3c(s2)CC(C(=O)NC2CCN(C)CC2)CC3)CC1 (stereo unspecified) the results were ALOX12 inh inactive.
For CC(C)(C)c1ccc(C(CC(=O)O)NC(=O)C2CCCCC2)cc1 (stereo unspecified) the results were ALOX12 inh inactive.
O=C(c1ccsc1)N1CCc2c(nc3cc(-c4ccccc4Cl)[nH]n3c2=O)C1 was read as ALOX12 inh inactive.
`O=C(NC(=S)Nc1ccccc1N1CCN(C(=O)c2ccccc2)CC1)c1cccs1` gave PTAP TSG101 blk inactive, ClpP mod inactive, Rango dissoc inh inactive, ALOX12 inh 16µM and Rango-impB inh inactive.
For COc1cccc(COc2ccc3c(C)c(Cc4ccccc4)c(=O)oc3c2)c1 the results were PTAP TSG101 blk inactive, ClpP mod 12.6µM, Rango dissoc inh inactive, ALOX12 inh inactive and Rango-impB inh inactive.
Screening CCCC(=O)Nc1nnc(-c2cccc(OCC)c2)s1 returned PTAP TSG101 blk inactive, ClpP mod 28.2µM, TDP1 inh inactive, Rango dissoc inh inactive, ALOX12 inh inactive and Rango-impB inh inactive.
`CCN(C)c1cc2c(c3c1ccn3C)C1CCC2C1` (stereo unspecified) gave ClpP mod inactive and ALOX12 inh inactive.
Cn1c(CN2CCOC[C@H]2c2ncc(-c3ccc(Cl)cc3)[nH]2)nc2ccccc21 was read as ALOX12 inh 35.5µM.
`Nc1ccccc1Sc1ccc(C(=O)c2ccccc2C(=O)O)cc1[N+](=O)[O-]` gave PTAP TSG101 blk inactive, TDP1 inh inactive, Rango dissoc inh inactive, ALOX12 inh inconclusive and Rango-impB inh inactive.
CCOC(=O)c1c(C)n(C)c2cc(OCCN(CC)CC)ccc12 was read as PTAP TSG101 blk inactive, ClpP mod inactive, TDP1 inh inactive, Rango dissoc inh inactive, ALOX12 inh inactive and Rango-impB inh inactive.
Screening O=C1ON=C(c2ccccc2)/C1=C/c1ccc(-c2ccccc2[N+](=O)[O-])o1 returned PTAP TSG101 blk inactive, ClpP mod inactive, TDP1 inh inactive, Rango dissoc inh inactive, ALOX12 inh 4µM and Rango-impB inh inactive.
`Cc1ccc(C(=O)NCCc2nnc3ccc(SCC(=O)NCc4ccc(F)cc4)nn23)cc1` gave PTAP TSG101 blk inactive, ClpP mod inactive, TDP1 inh inactive, Rango dissoc inh inactive, ALOX12 inh inactive and Rango-impB inh inactive.
For Cc1nc(SCc2ccccc2Cl)c(C#N)c(C)c1C the results were ClpP mod inactive, TDP1 inh inactive and ALOX12 inh inactive.
`CC(C)Cn1c(N)c(C(=O)COC(=O)c2cc(C3CC3)nc3ccccc23)c(=O)n(C)c1=O` gave PTAP TSG101 blk inactive, ClpP mod 25µM, TDP1 inh inactive, Rango dissoc inh inactive, ALOX12 inh inactive and Rango-impB inh inconclusive.
`COc1ccc(O)c(C(=O)c2cc(SCC(=O)O)c3nc4sc5c(c4c(=O)n3c2)CCCC5)c1` gave PTAP TSG101 blk inactive, Rango dissoc inh inactive, ALOX12 inh 35µM and Rango-impB inh inactive.
`COc1cccc(-c2cc(C(=O)NCc3ccccn3)[nH]n2)c1` gave ALOX12 inh inactive.
`O=C(Cn1cc(C(=O)c2cccs2)c2ccccc21)NC1CCCCC1` gave PTAP TSG101 blk inactive, ClpP mod inactive, TDP1 inh inactive, Rango dissoc inh inactive, ALOX12 inh inactive and Rango-impB inh inactive.
O=CN1CCN(C2CC(=O)N(c3ccc(Br)cc3)C2=O)CC1 (stereo unspecified) was read as PTAP TSG101 blk inactive, ClpP mod 35µM, TDP1 inh inactive, Rango dissoc inh inactive, ALOX12 inh inactive and Rango-impB inh inactive.
